Data reported in article PMC4336329 (PLoS ONE, 2015).
Screen size: about 310,000 compounds; about 14,000 (4.5%) showed an effect of 50% or more. Effects have a minus sign here. The sample holds strong results, similar compounds and a random draw of the others, so the mix is not that of the screen.

target: human ether-à-go-go-related gene (hERG) potassium channel (human, UniProt Q12809); experiment: primary screen, population patch clamp on CHO cells stably expressing hERG; higher = less effect of the substance
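Note: peak tail current of the secondary pulse compared with the same well before compound.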

Chain of human ether-à-go-go-related gene (hERG) potassium channel (Q12809 whole entry, looked up): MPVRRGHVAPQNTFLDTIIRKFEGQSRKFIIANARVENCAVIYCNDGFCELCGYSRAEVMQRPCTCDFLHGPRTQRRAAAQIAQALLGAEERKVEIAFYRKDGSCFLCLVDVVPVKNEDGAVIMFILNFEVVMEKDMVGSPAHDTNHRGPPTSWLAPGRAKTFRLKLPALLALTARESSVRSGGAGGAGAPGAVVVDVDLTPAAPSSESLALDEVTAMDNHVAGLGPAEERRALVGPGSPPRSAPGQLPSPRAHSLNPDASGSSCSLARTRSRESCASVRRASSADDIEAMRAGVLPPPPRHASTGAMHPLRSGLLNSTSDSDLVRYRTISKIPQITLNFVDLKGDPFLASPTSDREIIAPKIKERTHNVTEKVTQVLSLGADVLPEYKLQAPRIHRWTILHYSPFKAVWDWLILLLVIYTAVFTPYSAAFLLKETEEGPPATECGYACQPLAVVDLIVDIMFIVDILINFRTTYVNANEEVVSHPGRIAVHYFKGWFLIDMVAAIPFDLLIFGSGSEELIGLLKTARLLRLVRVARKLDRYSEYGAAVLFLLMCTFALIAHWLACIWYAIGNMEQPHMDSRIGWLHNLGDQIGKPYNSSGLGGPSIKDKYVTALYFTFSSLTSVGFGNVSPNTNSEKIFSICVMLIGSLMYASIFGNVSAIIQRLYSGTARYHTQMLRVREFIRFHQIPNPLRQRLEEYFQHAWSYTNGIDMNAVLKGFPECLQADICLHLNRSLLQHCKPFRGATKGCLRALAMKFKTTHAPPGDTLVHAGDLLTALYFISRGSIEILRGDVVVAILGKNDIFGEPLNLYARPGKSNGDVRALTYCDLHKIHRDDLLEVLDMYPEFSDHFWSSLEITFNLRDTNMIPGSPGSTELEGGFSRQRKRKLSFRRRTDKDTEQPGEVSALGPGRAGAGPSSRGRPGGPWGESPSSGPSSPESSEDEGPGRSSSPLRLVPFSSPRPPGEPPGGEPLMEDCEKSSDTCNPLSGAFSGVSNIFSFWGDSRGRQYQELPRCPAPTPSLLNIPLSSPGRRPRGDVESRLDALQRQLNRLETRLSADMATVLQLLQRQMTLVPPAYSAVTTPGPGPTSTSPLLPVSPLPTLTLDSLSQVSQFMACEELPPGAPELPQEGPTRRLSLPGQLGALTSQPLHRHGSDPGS

SMILES	hERG current change (%, negative = inhibition) at 10uM [%]
O=C1CC[C@@H](CN(Cc2ccccn2)Cc2nc(-c3ccc(C(F)(F)F)cc3)no2)N1	-62.7
CC(Oc1ccccc1)C(=O)N1CCN(c2ccc(N3CCCCCC3)nn2)CC1 (centres unmarked)	-52.7
COc1ccccc1C1CC(c2cccs2)=Nc2ccccc2S1 (centres unmarked)	14.4
CCCN(CCC)CCCOC(=O)c1ccc(Cl)cc1Cl.Cl	-70.1
CC(C)Oc1ccc(C(=O)OCC(=O)N2CCCc3ccccc32)cc1	6.85
COc1ccccc1NC(=S)N1CCc2cc(OC)c(OC)cc2C1	-0.62
CN1CCc2c(sc3c2c(=O)n(-c2ccccc2)c2nnc(SCc4ccc(Cl)cc4)n32)C1	-2.08
NC(=O)CC(NC(=O)c1cccc(Br)c1)c1ccc(NC2CCC2)c([N+](=O)[O-])c1 (centres unmarked)	-59.8
Cc1cccn2c(=O)c(/C=C(\C#N)C(=O)NCc3ccco3)c(N3CCC(C(N)=O)CC3)nc12	-43
COCCCn1c(SCC(=O)N2CCOCC2)nc2ccccc2c1=O	-5.65
COc1ccccc1-c1cc2nc(C)c(CCC(=O)NCc3ccco3)c(C)n2n1	-43.1
COC(=O)c1cc(S(=O)(=O)NCC2CCN(Cc3cc(C)ccc3C)CC2)cn1C	-27.5
O=C(O)c1nn(-c2ccccc2)nc1-c1nn(-c2ccccc2)nc1C(=O)O	19.7
COc1ccc(C(CNC(=O)c2cccc(S(=O)(=O)Nc3ccccc3OC)c2)N2CCCC2)cc1 (centres unmarked)	-56.6
Cc1ccc(S(=O)(=O)NCCC(=O)N2CCCCCC2)cc1	1.86
O=C(c1ccc(S(=O)(=O)c2ccccc2Cl)c([N+](=O)[O-])c1)N1CCN(Cc2ccccc2)CC1	-25.3
O=[N+]([O-])c1ccccc1/C=C/CN1CCCCC1	-6.44
CC1(C)CC(=O)c2cc(C(=O)NCc3ccco3)c(=O)n(-c3ccccc3)c2C1	-19.7
F[B-](F)(F)F.OCCC[NH+]=c1cc(-c2ccccc2)oc2ccc(Cl)cc12	-79.1
Cc1cc(C)cc(NC(=O)CN2CCC(NC(=O)c3cccc(F)c3)CC2)c1	-39
Cc1cccc(C(=O)N2CCc3cc(-c4nc(NC(=O)CN5CCCC5)sc4C)ccc32)c1	-0.886
O=C(COc1ccc([N+](=O)[O-])cc1)Nc1ccc(S(=O)(=O)N2CCOCC2)cc1	-53.8

SMILES	hERG current change (%, negative = inhibition) at 10uM [%]
S=c1[nH]nc(COc2ccccc2)n1/N=C/c1cccc(Br)c1	22.2
CCCCn1c(SCC(N)=O)nnc1-c1ccco1	15.3
COc1ccccc1OCCCCN1CCCCC1	-1.89
CCC(C(=O)NCc1cccs1)n1nc(C)n2c(cc3occc32)c1=O (centres unmarked)	0.0905
CCCCn1c(-c2csc(C(C)C)c2)n[nH]c1=S	20.9
CCCC1(C(=O)OCC)NC(c2ccc(N(C)C)cc2)C2C(=O)N(c3ccc(F)cc3)C(=O)C21 (centres unmarked)	-8.18
COC(=O)c1ccc(NC(=S)Nc2cccc(C)n2)cc1	-0.48
CC(C)Oc1cccc(C(=O)C2CCCN(Cc3ccc4nonc4c3)C2)c1 (centres unmarked)	-1.53
Cc1ccc(SC[C@H](Cc2ccccc2)N2CCN(CCc3ccccc3)CCC2=O)cc1	-17.9
COc1ccc(NC(=O)CCCn2c(=O)c3sccc3n(Cc3ccccc3)c2=O)cc1	-20.8
O=C(c1ccc(Cn2c(=O)[nH]c3ccsc3c2=O)cc1)N1CCN(c2ccccc2)CC1	7.23
Cn1nccc1C(=O)N1CCCC(C(=O)c2ccc(C(F)(F)F)cc2)C1 (centres unmarked)	6.14
CCOc1ccccc1C(=O)N1CCN(C(c2ccccc2)c2ccccc2)CC1	0.314
O=C(Nc1cccc2ccccc12)/C(=C/c1cccc([N+](=O)[O-])c1)NC(=O)c1cccs1	-67.7
COc1ccc(NC(=O)c2ccccc2C)cc1	14.9
COCCN=c1scc(-c2cccs2)n1/N=C(\C)c1ccco1	-2.51
COCCCNC(=S)NCCNc1nc2cc(C)c(C)cc2cc1C#N	-2.23
Cc1ncoc1C(=O)NC1CC(C)(C)Cc2c1cnn2-c1ccc(F)cc1 (centres unmarked)	-20.7
CSCCC(NS(=O)(=O)/C=C/c1ccccc1)C(=O)NCCc1ccc(S(N)(=O)=O)cc1 (centres unmarked)	7.59
C/C(=N\NC(=O)C(NC(=O)c1ccccc1)C(C)C)c1ccccc1 (centres unmarked)	21.2
COc1ccc(C(=O)NC(C)c2nnc(SCC(=O)NC3=NCCS3)n2C)cc1 (centres unmarked)	15.3
c1ccc2c3c([nH]c2c1)-c1[nH]ncc1CC3	1.38
